Experimental data published in PubChem BioAssay AID449762 (Southern Research Specialized Biocontainment Screening …, 2010).
The campaign covered roughly 330,000 compounds. About 1,900 (0.58%) were called active. Roughly 4% stayed inconclusive and do not appear here. Only a sample is shown. Results with a measured potency or affinity are listed apart. A number with no mark means an inactive call. No stated cut-off is given here; in the data, inconclusive means inhibition above about 70% without an active follow-up result; inactive means below that.

Experiment: M. tuberculosis growth inhibition, HTS (AID 449762);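 further: bacterial growth assessed after seven days of incubation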
Conditions: M. tuberculosis H37Rv growth inhibition, 7H9 media; at 25 µM; hits give high values

| Compound | inhibition |
| --- | --- |
| COc1cc(/C=N\NC(=O)c2ccc(Cl)cc2)ccc1Oc1ccc([N+](=O)[O-])cn1 | -6.52% |
| Cc1cccc(-n2c(N)c(-c3nc4ccccc4n3C)c3nc4ccccc4nc32)c1 | 1.57% |
| Cc1nc2ccccc2n1CCc1ccccc1 | -2.95% |
| CNC(=O)CS(=O)(=O)CC(=O)Nc1cc(OC(C)C)c(Cl)cc1Cl | -5.55% |
| O=C(OC(C(=O)Nc1ccc(Cl)c(C(F)(F)F)c1)c1ccccc1)C1=COCCO1 (configuration not stated) | 45.5% |
| O=C(Cc1ccccc1)Nc1nccs1 | -6.19% |
| COC(=O)CCC(=O)Nc1nccs1 | 5.49% |
| CCn1c(SCC(=O)Nc2nc(C)c(C)s2)nnc1-c1cccnc1 | -1.86% |
| CC1=NC(C(F)(F)F)(C(F)(F)F)C(C#N)=C(C)N1 | -4.27% |
| C=CCn1cccc(C(=O)Nc2ccc(SC)cc2)c1=O | -0.65% |
| O=C(c1cccc(Cl)c1)c1nn(-c2ccccc2)c(=O)cc1C(F)(F)F | -1.58% |
| O=C(c1ccccc1)c1nn(-c2ccccc2)c(=O)cc1C(F)(F)F | 13.9% |
| CCCCNC(=O)c1c(C)cc(=O)oc1C | -6.73% |
| Oc1ccccc1C1Nc2cccc3cccc(c23)N1 | 6.02% |
| Clc1cccc(Cl)c1C1Nc2cccc3cccc(c23)N1 | 14.4% |
| O=C(CSc1nnnn1-c1ccc(F)cc1F)Nc1ccccc1F | -0.25% |
| CC(=O)NC1=NN(C(C)=O)C(c2ccc(F)cc2)S1 (configuration not stated) | -2.18% |
| Cc1onc(-c2ccccc2)c1C(=O)NCc1cccnc1 | -1.76% |
| Cc1cc(=O)oc(C)c1C(=O)NCc1cccnc1 | -7.02% |
| COc1ccc(-c2cc(C(=O)N/N=C(\C)c3cccnc3)c3cc(C)ccc3n2)cc1OC | -3% |
| CCc1nnc(NC(=O)c2ccc(S(=O)(=O)N3CCCC3)cc2)s1 | -0.36% |
| O=C(CSc1cccc[n+]1[O-])N1CCCCCC1 | -7.02% |
| CN(C(=O)CSc1cccc[n+]1[O-])c1ccccc1 | -7.05% |
| O=C(O)CSc1cccc[n+]1[O-] | -0.1% |

| Compound | inhibition |
| --- | --- |
| [O-][n+]1ccccc1SCc1ccccc1 | -3.14% |
| CN(C(=O)CS(=O)(=O)c1cn(CC(=O)N2CCCCC2)c2ccccc12)c1ccccc1 | -2.32% |
| O=C(O)C1(P(=O)(c2ccccc2)c2ccccc2)CCCC1 | 0.37% |
| CN(C)CCCNC(=S)N(CCCO)Cc1cc2cc3c(cc2[nH]c1=O)OCO3 | 4.05% |
| COc1cc(C(CCN2CCCC2)c2c(OC)cc(OC)c3c(-c4ccccc4)cc(=O)oc23)cc(OC)c1OC (configuration not stated) | 56.2% |
| COc1ccc(C(CCN2CCN(c3ccccc3)CC2)c2c(OC)cc(OC)c3c(-c4ccccc4)cc(=O)oc23)cc1 (configuration not stated) | -5.41% |
| COc1ccc(N2C(=O)NC(NS(=O)(=O)c3ccccc3)(C(F)(F)F)C2=O)cc1 (configuration not stated) | -5.61% |
| CNC(=O)COC(=O)c1cc(=O)[nH]c2ccccc12 | -5.4% |
| Cc1c2cnn(CC(=O)Nc3cccc(C(F)(F)F)c3)c(=O)c2c(C)n1Cc1ccccc1F | -1.26% |
| O=C(CN1C(=O)COc2ccccc21)N1CCCC1 | -0.99% |
| O=C(CN1CCOc2ccccc21)N1CCCC1 | -8.18% |
| CC(C)c1ccc(NC2CCCN(C(=O)CCN3CCOCC3)C2)cc1 (configuration not stated) | 7.93% |
| O=C(Nc1nc(-c2cc(Cl)sc2Cl)cs1)c1ccc(Br)s1 | 1.67% |
| O=C(Nc1nc(-c2cc(Cl)sc2Cl)cs1)c1ccccc1 | -8.95% |
| CCC1CCCCN1C(=O)c1noc(C(C)C)c1[N+](=O)[O-] (configuration not stated) | 3.49% |
| CC12CC3(C)CC(C)(C1)CC(C(N)=O)(C2)C3 | -0.48% |
| COc1ccccc1NC(=O)CSCc1cc(=O)n2ccsc2n1 | 3.56% |
| CCN(CCNCC(O)COCc1ccc(Cl)cc1)c1cccc(C)c1 (configuration not stated) | 57% |
| Cc1ccc(C(C)C)c(OCC(O)CNC2CCCC2)c1 (configuration not stated) | 9.04% |
| Cc1ccc(S(=O)(=O)Cc2ccc(C(=O)NCCCN3CCN(C)CC3)o2)cc1 | -20.7% |
| O=C(Cn1c2ccc(F)cc2c2nc3n(c(=O)c21)CCS3)N1CCCC1 | -4.92% |
| CCN(CC)S(=O)(=O)c1cccc(-c2csc(C)n2)c1 | -1.32% |
| COc1cc(/C=N\Nc2nncn2N)ccc1OC(C)=O | -2.67% |
